# Test results as given in PubChem BioAssay AID463190 (Sanford-Burnham Center for Chemical Genomics, 2010).
# The campaign covered roughly 330,000 compounds. About 7,300 (2.2%) were called active. The sample as a whole holds a higher share of actives than the screen did. Values without a mark were called inactive.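 The calls were made as follows: active = inhibition of at least 40%; inactive = the rest.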
# Experiment: growth inhibitors of tim10-1 mutant yeast, primary screen, luminescence, uHTS (AID 463190);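 also: mutant grown at 25 °C; 0% = DMSO wells with yeast and 100% = wells holding no yeast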
# Settings: S. cerevisiae tim10-1 ts strain growth, BacTiter-Glo, 24 h; at 20 µM; hits give high values
row,Compound,inhibition
1,O=C(c1cc2cc(Br)cc(Br)c2oc1=O)N1CCOCC1,7.28%
2,O=C(NCC(c1cccs1)N1CCOCC1)c1cc(Cl)ccc1[N+](=O)[O-] (stereo not drawn),3.29%
3,COC(C[C@H](O)CC(=O)[C@@H](C)OCc1ccccc1)OC,7.97%
4,Cc1ccc(Oc2ccc3c(c2)C(=O)N(c2cccc4cccnc24)C3=O)cc1,18.3%
5,O=c1cccc(-c2ccc(Br)cc2)o1,4.04%
6,O=c1nc2s/c(=C\c3ccco3)c(=O)n2nc1Cc1ccccc1,63% (active)
7,COc1cccc(NC(=O)CN2CCN(CC(=O)Nc3ccccc3Cl)CC2)c1,19.6%
8,COc1ccc(NCc2nnc(SCc3ccccc3)n2-c2ccc(OC)cc2)cc1,49.4% (active)
9,N/C(=N\OC(=O)CCc1ccccc1)c1cccnc1,21.7%
10,C=CCOC(=O)C1=C(C)N=C2SCCC(=O)N2C1/C=C/c1ccccc1OC (stereo not drawn),5.92%
11,CC(C)(C)NC(=O)NC(=O)COC(=O)C1c2ccccc2Oc2ccccc21,23.3%
12,N#C/C(=C\c1ccc(O)c(O)c1)C(=O)NCc1ccccc1,-4.07%
13,Cc1sc2ncnc(SCC(=O)Nc3ccc(CN4CCCC4)cc3)c2c1C,46.3% (active)
14,Cc1cc(C(=O)OCC(=O)Nc2ccc(F)c(F)c2)c(C)o1,-15.7%
15,CCCCNCc1ccc(SC)cc1,-1.78%
16,CC(C)(C)c1ccc(CN2C(=O)c3ccccc3S2(=O)=O)cc1,15%
17,Cc1cc2c(=O)n(C)c(SCC(=O)c3cc4ccccc4o3)nc2s1,29.9%
18,Cc1cc(-c2nnc(CCC(=O)NC(c3ccccc3)c3ccccc3)o2)no1,-7.23%
19,CCC1CCCCN1CCCNC(=O)c1cc2c(Cl)nc3ccccc3c2s1 (stereo not drawn),32.7%
20,CCN(c1ccccc1)S(=O)(=O)c1ccc2[nH]c(=O)[nH]c2c1,11.5%
21,Cc1nc(/N=C(\N)NC(=O)NC2CCCCC2)nc2ccccc12,-11.5%
22,Cc1cc(C)n(S(=O)(=O)c2cccc([N+](=O)[O-])c2)n1,12.8%
23,COc1ccccc1Cn1c(C)nnc1-c1cnn(C)c1N,9.92%
24,Cc1cccc([C@H]2[C@@H]3C=CC[C@@H](C)[C@@H]3C(=O)N2Cc2ccccc2)c1,33.1%

row,Compound,inhibition
1,O=C1C=CC(=O)N1c1ccc(N2CCCCC2)cc1,93% (active)
2,CCOc1ccc(NC(=O)[C@H](C)NC(=O)C2CC(=O)N(c3ccc(OC)cc3)C2)cc1 (stereo partly drawn),-6.36%
3,COc1cc(/C=C2/C(=O)ON=C2C)ccc1OCc1ccccc1F,49% (active)
4,Cc1ccc(-c2cn3cc(C)ccc3n2)cc1,51.8% (active)
5,NNC(=O)c1oc2nc(-c3ccccc3)cc(-c3ccco3)c2c1N,19.9%
6,CCOC(=O)CSc1nc2c(c(=O)n(C)c(=O)n2C)n1Cc1ccccc1F,10.3%
7,Cc1ccc(S(=O)(=O)N2CCN(C(=O)CSc3cc(C)ccc3C)CC2)c(C)c1,23.1%
8,NC(=O)NC(CC(=O)NNC(=O)c1ccccn1)c1ccc(Cl)cc1 (stereo not drawn),8.52%
9,COc1ccccc1CC(NC(C)=O)C(=O)NC1CCN(C(=O)Nc2ccccc2Cl)CC1 (stereo not drawn),12%
10,Cc1cnc(C(=O)Oc2cccc(Cl)c2Cl)cn1,-10.1%
11,CCC(C(=O)NC1CCCC1)N(C(=O)Cn1nnc(-c2ccc(C)o2)n1)c1ccc(OC)c(OC)c1 (stereo not drawn),18.2%
12,CCC(=O)N1CCc2cc(S(=O)(=O)NC(C(=O)N3CCc4ccccc4C3)C(C)C)ccc21 (stereo not drawn),40.2% (active)
13,CC(NC(=O)CN(C)S(=O)(=O)c1ccc(F)cc1)C1CC2CCC1C2 (stereo not drawn),25.6%
14,O=C(O)c1cccnc1NC1CCCC1,-10.6%
15,CC1CCCN(C(=O)c2ccc3c(c2)C(=O)N(CCC2=CCCCC2)C3=O)C1 (stereo not drawn),24.8%
16,Cc1ccc(-c2csc(NCCc3nc4cc(Cl)c(Cl)cc4n3CCOCCO)n2)cc1,33.4%
17,Cc1cccc(Cn2cnc3c(N)c(C)c(C)cc32)c1,16.8%
18,O=c1[nH]n(-c2ccc([N+](=O)[O-])cc2)c(=O)c2ccccc12,-4.91%
19,CC(Cc1cccs1)NC(=O)c1cccc(Cl)c1 (stereo not drawn),21.4%
20,O=C(COc1ccccc1F)NNC(=O)c1ccc(N2CCCCC2)c([N+](=O)[O-])c1,41.3% (active)
21,COc1cc(C(=O)OCc2cc(=O)n3ccsc3n2)ccc1OC(C)C,-4.26%
22,c1ccc2c(NCC3CCCO3)nc(-c3ccncc3)nc2c1 (stereo not drawn),33.4%
23,COc1ccc(OC)c2sc(NC(=O)C3COc4ccccc4O3)nc12 (stereo not drawn),47.3% (active)
24,O=c1oc(-c2ccccc2NS(=O)(=O)c2ccc(Cl)cc2)nc2ccccc12,39.6%

row,Compound,inhibition
1,COc1cnc(-c2ccccn2)nc1Oc1ccc(C(C)(C)C)cc1,35%
2,CCOC(=O)NNc1cc(C(F)(F)F)ccn1,-3.69%
3,O=S(=O)(Nc1ccc2nc(N3CCOCC3)sc2c1)c1ccccc1,3.87%
4,CC(C)(C)c1ccc(C(=O)NCc2nnc(SCC(=O)N3CCCc4ccccc43)n2-c2ccccc2)cc1,1.45%
5,CCOC(=O)C1(CCOc2ccccc2)CCN(Cc2cc(OC)cc(OC)c2)CC1,30.7%
6,Cc1nc(NC(=O)CN(C)S(=O)(=O)c2ccc(Cl)cc2)sc1C,4.21%
7,Cc1nc(NC(=O)c2cccc(Cl)c2)sc1-c1csc(Nc2cccc(Cl)c2)n1,-8.28%
8,COC(=O)c1ccc(S(=O)(=O)N2CCc3ccccc3C2)cc1,-7.78%
9,CCOC(=O)c1c(CN2CCOCC2)n(-c2ccccc2)c2ccc(O)cc12,45% (active)
10,COc1ccc(-c2cc(C(=O)Nc3ccccc3O)c3ccccc3n2)cc1,11.2%
11,CCCC1OC23CCCCC2C(C#N)(C#N)C1(C#N)C(=N)O3 (stereo not drawn),13%
12,COc1ccc(NC(C)=O)cc1NC(=O)CN1CCN(C2c3ccccc3-c3ccccc32)CC1,41.6% (active)
13,Cc1cc(C)cc(OCC(=O)NNC(=O)CCN2C(=O)c3ccccc3C2=O)c1,9.29%
14,Cc1cccc(OC(C)C(=O)N2CCc3ccccc3C2)c1 (stereo not drawn),-6.4%
15,COc1ccccc1Nc1ncnc2c1oc1ccccc12,3.5%
16,C[C@@H](C(=O)N1CCNCC1)n1cc(CCC(=O)O)nn1,-7.39%
17,O=C(/C=C/c1ccc(Cl)c([N+](=O)[O-])c1)c1cccnc1,46.1% (active)
18,COc1ccc(NC(=O)COC(=O)CNC(=O)C2CCCCC2)cc1,4.06%
19,O=C(CSC(=S)N1CCOCC1)c1cc(Br)cc(Br)c1O,50.1% (active)
20,COc1ccccc1NC(=O)N1CCCC1C(=O)NCc1cccs1 (stereo not drawn),16.7%
21,CCOc1ccccc1N(CC(=O)NC1CCCCC1)C(=O)CCCC(=O)Nc1ccccn1,10.6%
22,COc1ccc(CCNC(=O)C2CCCN(S(=O)(=O)c3ccc(OC)cc3)C2)cc1 (stereo not drawn),1.05%
23,Cc1ccnc(SCCn2c(N(C)Cc3ccccc3)nc3c2c(=O)n(C)c(=O)n3C)n1,30%
24,CCN(C(=O)Cc1c(C(=O)O)n(CC)c2ccccc12)c1ccccc1C,19.7%

row,Compound,inhibition
1,Cc1[nH]c2ccccc2c1C(=O)CSCC(=O)O,12.6%
2,COc1ccc2ccn(C)c2c1,-6.1%
3,Cc1cccc(NC(=O)c2sc3nc(N4CCOCC4)c4c(c3c2N)CCCC4)c1,32%
4,COc1ccc2nc(C)cc(Nc3cccc(C(=O)O)c3)c2c1,-1.42%
5,CC(=O)NCCNC(=O)c1cc(-c2cccc3ccccc23)nc2ccccc12,3.15%
6,CN(C)CCCN(C(=O)c1ccc(S(=O)(=O)N2CCCc3ccccc32)cc1)c1nc2ccc(F)cc2s1,52.8% (active)
7,CCc1nn(CCCC(=O)Nc2ccc(C)cc2C)c(=O)c2cc3occc3n12,41.6% (active)
8,COc1ccc(-c2oc3ncnc(NCCCO)c3c2-c2ccc(OC)cc2)cc1,9.86%
9,COc1ccc(-c2oc3ncn(Cc4ccco4)c(=N)c3c2-c2ccc(OC)cc2)cc1,41.7% (active)
10,O=C1C(=O)N(CCN2CCOCC2)C(c2ccccn2)/C1=C(/O)c1ccc(Cl)cc1 (stereo not drawn),13.6%
11,O=C(COc1ccccc1Cl)N1N=C(c2cccs2)CC1c1ccco1 (stereo not drawn),40.8% (active)
12,Cc1[nH]c(=O)c(C(=O)/C=C/c2ccccc2)c2c1CCCC2,46.1% (active)
13,CN(Cc1cccs1)C(=O)CN1C(=O)c2ccccc2S1(=O)=O,-8.18%
14,COc1ccc(Cn2c(=O)cc(C)[nH]c2=S)cc1,-11.8%
15,O=c1nc(N2CCOCC2)nc2n1CCO2,-13.4%
16,O=C(C1CCCO1)N(c1ccc(F)cc1)C1C=CS(=O)(=O)C1 (stereo not drawn),5.92%
17,COC(=O)c1cc(S(=O)(=O)NCC2CCN(Cc3ccc(Cl)cc3)CC2)cn1C,-24.4%
18,CN(C)S(=O)(=O)c1ccc(C(=O)NCC2(N3CCOCC3)CCCCC2)cc1,-9.36%
19,Cn1c(Cc2cccs2)nnc1SCC(=O)Nc1ccccc1,10.8%
20,O=C1COc2ccc(C(=O)COC(=O)c3cccnc3Cl)cc2N1,-6.62%
21,CS(=O)(=O)c1ccc(Cl)c(NC(=O)COC(=O)c2cccc(S(=O)(=O)N3CCCC3)c2)c1,-30.8%
